High-throughput results as filed in PubChem.
Only some compounds are listed: those with a hit (about 3.7% of all), similar ones and a draw of the others.
MazEF act = activators of E. coli MazEF toxin-antitoxin RNase; AID 504720; actives 0.32% (n = 350,000); P0AE70; FAM/BHQ RNA-DNA oligo cleavage fluorescence, 5 h; activation, % at 20 µM; in the data active means activation above about 50%
Anthrax LF inh2 = inhibitors of Bacillus anthracis lethal factor protease. P15917. multiplex microsphere protease cleavage assay, LF. inhibition, % at 10 µM. actives 0.12% (n = 360,000). AID 588501; in the data active means inhibition above about 30%; inconclusive means no clear call, values can overlap the other calls; further: plate controls were buffer without enzyme for full effect and enzyme alone for no effect
Target sequence (P15917 whole entry, looked up): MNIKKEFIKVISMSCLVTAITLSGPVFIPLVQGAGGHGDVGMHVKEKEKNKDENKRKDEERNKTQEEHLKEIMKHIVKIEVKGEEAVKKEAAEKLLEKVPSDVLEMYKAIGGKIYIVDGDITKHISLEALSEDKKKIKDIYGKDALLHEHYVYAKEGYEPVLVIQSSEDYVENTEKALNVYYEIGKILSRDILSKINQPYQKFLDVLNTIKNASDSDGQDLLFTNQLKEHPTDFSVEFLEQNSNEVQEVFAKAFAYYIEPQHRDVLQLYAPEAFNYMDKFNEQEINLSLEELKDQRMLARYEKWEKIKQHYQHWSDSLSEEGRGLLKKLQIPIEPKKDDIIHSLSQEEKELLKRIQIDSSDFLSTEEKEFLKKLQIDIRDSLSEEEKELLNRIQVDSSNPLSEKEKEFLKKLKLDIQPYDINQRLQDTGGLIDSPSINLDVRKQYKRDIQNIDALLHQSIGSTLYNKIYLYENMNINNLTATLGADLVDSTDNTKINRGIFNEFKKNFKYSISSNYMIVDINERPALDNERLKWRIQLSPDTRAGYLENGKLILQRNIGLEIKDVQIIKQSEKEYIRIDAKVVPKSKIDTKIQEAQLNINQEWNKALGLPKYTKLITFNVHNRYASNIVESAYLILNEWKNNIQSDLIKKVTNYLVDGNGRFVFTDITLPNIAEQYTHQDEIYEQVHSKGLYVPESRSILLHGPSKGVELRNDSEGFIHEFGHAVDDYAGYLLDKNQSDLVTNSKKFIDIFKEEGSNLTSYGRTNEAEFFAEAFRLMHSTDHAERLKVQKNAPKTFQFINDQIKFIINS
BoNT F protease = blocks Botulinum neurotoxin F light chain protease; actives 0.22% (n = 360,000); Multiplex microsphere protease cleavage assay, flow cytometry; inhibition, % at 10 µM; AID 588497; in the data active means inhibition above about 35%, passing the limit was not always enough; inconclusive means no clear call, values can overlap the other calls; further: plate controls were buffer without enzyme for full effect and enzyme alone for no effect
BoNT A protease = BoNT A light chain protease inhibition | multiplex microsphere protease substrate cleavage, flow cytometry | inhibition, % at 10 µM | actives 0.17% (n = 360,000) | AID 588499; in the data active means inhibition above about 30%; inconclusive means no clear call, values can overlap the other calls; further: plate controls were buffer without enzyme for full effect and enzyme alone for no effect
Bead autofluor = compound fluorescence in toxin protease inhibitor counterscreen. compound autofluorescence counterscreen, microsphere flow cytometry; stronger effect = higher value. fluorescence intensity (concentration not given with the values). actives 3.1% (n = 360,000); in the data active means fluorescence intensity above about 16000; inconclusive means no clear call, values can overlap the other calls
BoNTA LC inh 1 = blocks botulinum neurotoxin A light chain protease; shares compounds with BoNT F protease; inhibition, % at 10 µM; actives 3% (n = 720); multiplex microsphere protease assay, flow cytometry; in the data active means inhibition above about 32%
BoNT-F LC CP1 = BoNT/F light chain protease inhibition; shares compounds with BoNT F protease; multiplex microsphere protease cleavage assay, flow cytometry; inhibition, % at 10 µM; 720 tested, under 10 active; AID 602140
LF protease CP1 = inhibitors of Bacillus anthracis lethal factor protease; 720 tested, under 10 active; inhibition, % at 10 µM; multiplex microsphere protease cleavage assay, LF; shares compounds with BoNT F protease; AID 602142
Numbers without * were called inactive; ? = inconclusive; . = no result given. Unless noted, how the calls were made is not given here.

SMILES	MazEF act	Anthrax LF inh2	BoNT F protease	BoNT A protease	Bead autofluor	BoNTA LC inh 1	BoNT-F LC CP1	LF protease CP1
C=CCC[C@@H](Cc1ccc(F)cc1)C(=O)OC[C@@H](NC(=O)[C@@H](CC=C)CC(=O)N[C@H](CO)Cc1ccccc1)C(C)(C)C	2	-5	-4	-1	3075	.	.	.
Cc1ccc(C(=O)N(CCC2=CCCCC2)c2c(N)n(Cc3ccccc3)c(=O)[nH]c2=O)o1	10	?	-5	31*	5952	-2	-10	2
CCC1C(=O)N(C)CCc2ccccc21 (stereo not given)	7	2	0	1	7285	.	.	.
COc1ccc(-c2c(C)nn3c(N)c(-c4ccccc4)cnc23)cc1OC	1	-2	40*	-6	4470	0	-4	-3
COc1cc(S(=O)(=O)N(Cc2cccs2)CC2CCCO2)ccc1-n1cnnn1 (stereo not given)	0	1	41*	?	5631	0	-3	0
Fc1ccc(-c2nnc(SCc3cccnc3)o2)cc1	7	-1	0	-1	3892	.	.	.
Cc1ccc(-c2cnco2)cc1	-3	30*	?	?	4486	1	-2	6
COc1cc(OC)cc(C(=O)NCc2ccc3[nH]c(C)cc3c2)c1	1	-22	-60	48*	2898	-1	-6	-3
Cc1ccc(S(=O)(=O)Nc2cc(C)cn(Cc3ccc(F)cc3)c2=O)cc1	2	-11	6	2	3794	.	.	.
Cc1ccc(NC(=O)Cc2ccc(Cl)cc2)nc1	5	47*	?	3	?	-2	-6	-1
CCC(=O)N1CCN(c2ccccc2NC(=O)Cc2ccc(Cl)cc2)CC1	-11	-13	-1	0	6340	.	.	.
Nc1nc(=O)n(C2CCCCO2)cc1Br (stereo not given)	10	-1	-3	0	4059	.	.	.
COc1cccc(C(=O)NCc2ccc3[nH]c(C)cc3c2)c1	12	-84	-108	52*	2008	0	-7	0
Cc1ccc(S(=O)(=O)N2CCCN(c3nc4cc(C)ccc4cc3C#N)CC2)cc1	-23	16	32	40*	13376	12	-3	2
CCc1ccc(C(=O)C23CN4CN(CN(C4)C2)C3)cc1	5	3	-3	0	13062	.	.	.
COc1cccc(-c2cc(C(=O)NCc3ccco3)no2)c1	-3	-3	-5	-3	24153*	.	.	.
COCCCNC(=O)c1ccc(N2CCOCC2)c(NS(=O)(=O)c2ccc(OC)cc2)c1	3	-5	-2	0	6162	.	.	.
C=CCn1c(SCC(=O)NCC)nc2sc3c(c2c1=O)CCC3	10	-2	-6	-3	4025	.	.	.
O=C(CN(Cc1cccs1)C(=O)CNS(=O)(=O)c1ccccc1)NCc1ccco1	3	2	7	1	2589	.	.	.
COc1ccc(CN2C(=O)C(CC(=O)NCc3ccco3)CC(C(=O)N3CCOCC3)=C2C)cc1 (stereo not given)	2	5	2	0	2838	.	.	.
Cc1ccc(CCNC(=O)CN2C(=O)COc3ccc(S(=O)(=O)N4CCOCC4)cc32)cc1	7	-2	-6	-3	5396	.	.	.
CCOC(=O)N1CCN(S(=O)(=O)c2cc([N+](=O)[O-])ccc2C)CC1	4	-2	-8	-1	4535	.	.	.
Cn1c(=O)c2cc3ccccc3nc2n(C)c1=O	-16	30*	?	-1	4208	0	-1	2
CC(=O)Nc1ccc(NS(=O)(=O)c2cc(-c3n[nH]c(=O)c4ccccc34)ccc2C)cc1	0	-5	41*	5	4333	-1	-5	-5
O=c1onc(-c2ccccc2)n1Cc1ccc([N+](=O)[O-])cc1	3	4	-1	0	2987	.	.	.
SMILES	MazEF act	Anthrax LF inh2	BoNT F protease	BoNT A protease	Bead autofluor	BoNTA LC inh 1	BoNT-F LC CP1	LF protease CP1
COc1ccc(S(=O)(=O)N(CC(=O)NCc2ccco2)c2ccc(C)cc2)cc1OC	-7	-2	-4	2	4536	.	.	.
CN(C)C(CNC(=O)c1ccc(S(=O)(=O)Nc2cccc(C(F)(F)F)c2)cc1)c1ccco1 (stereo not given)	-7	-3	-14	5	?	.	.	.
O=C(CNC(=O)c1sc2ccccc2c1Cl)NCc1ccccc1	2	-3	11	2	5249	.	.	.
O=C(CCN1C(=O)COc2ccccc21)NCc1ccco1	-1	-3	-12	-2	10601	.	.	.
COc1ccc(-c2cc(C(=O)N3CCCC3)no2)cc1OC	3	8	-9	0	3750	.	.	.
COc1ccc(-c2cc(C(=O)Nc3cccc(Cl)c3)no2)cc1	-16	-3	2	2	3096	.	.	.
Cc1cc2cc(CNC(=O)Cc3ccc([N+](=O)[O-])cc3)ccc2[nH]1	2	8	-31	58*	3872	-1	-9	-3
COc1ccccc1NS(=O)(=O)c1ccc2[nH]c(=O)[nH]c2c1	0	-8	36*	2	3623	0	-4	0
COc1ccc(C2C(C(=O)N3CCN(C)CC3)c3cc(OC)c(OC)cc3C(=O)N2C)cc1 (stereo not given)	0	-5	-6	0	4172	.	.	.
CCCn1c(=O)c2c(nc3n2CCCN3Cc2ccccc2)n(C)c1=O	8	-10	41*	0	2935	-1	-4	-8
O=C(CC1C(=O)NCCN1Cc1cccc(C(F)(F)F)c1)NCCc1cnccn1 (stereo not given)	-5	-2	-1	1	5730	.	.	.
NC(=O)c1ccc(NC(=O)CSc2nnc(-c3ccc4c(c3)OCO4)o2)cc1	-9	-4	-6	0	3974	.	.	.
Cc1cc([N+](=O)[O-])nn1Cc1ccccc1F	-4	1	35*	0	2525	0	0	1
COCCCNC(=O)C(Cc1ccccc1)NS(=O)(=O)c1ccc2c(c1)c(=O)n(C)c(=O)n2C (stereo not given)	10	-4	52*	6	7854	0	-6	-3
CO/N=C/c1ccc(Sc2ccc(C)cc2)c([N+](=O)[O-])c1	3	.	.	.	.	.	.	.
CCc1nc2ccccc2n1Cc1ccccc1OC	0	-3	-4	0	2792	.	.	.
CCc1ccc(C(=O)CN2C(=O)NC3(CCCCCC3)C2=O)cc1	-2	11	43*	12	5069	0	-1	-2
C=CCNC(=O)/C(=C\c1ccc(Br)cc1)NC(=O)c1ccccc1OC	-6	0	-2	0	2065	.	.	.
O=C1CN(Cc2ccccc2)CC(=O)N1	-6	-1	46*	-2	3950	-1	-2	0
O=S(=O)(c1ccccc1F)N1CCc2ccccc2C1	8	34*	?	0	3906	-1	-2	-2
CC1Cc2ccccc2N1C(=O)CSc1nnc(-c2ccc(S(=O)(=O)N3CCOCC3)cc2)n1C (stereo not given)	5	0	-3	0	2400	.	.	.
Cc1occc1-c1nnc(SCC(=O)c2c[nH]c3ccccc23)n1C	7	45*	27	54*	4371	-1	-8	3
O=C(Nc1ccc(CN2CCS(=O)(=O)CC2)cc1)c1ccc(C(F)(F)F)cc1	-5	30*	-17	0	3484	0	-8	-4
